Screening results: PubChem BioAssay, National Center for Advancing Translational Sciences (NCATS)
The list is not random: actives were taken first. Their share in the collection is about 10%.
HP1b binding inh = inhibitors of HP1-beta chromodomain binding to methylated histone tails; Potency, µM (doses to about 114 µM), for inactives: at the highest dose activity change, negative = inhibition, hits mostly inhibitors; 390,000 compounds, 0.56% hits; P83916; AlphaScreen HP1-beta / biotin-H3K9me3 peptide binding; AID 540317; note: nearly all actives have a fitted effect of over 70% in size
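AlphaScreen: HP1-beta (50 nM) preformed 30 min with biotin-H3(1-18)K9me3 peptide (50 nM) in PBS pH 7.4, 0.01% Tween-20. Compound added for 30 min at RT, then streptavidin donor/nickel chelate acceptor beads (10 ug/mL) for 30 min.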
BAZ2B inh = inhibitors of human BAZ2B bromodomain. AlphaScreen BAZ2B-H3K14Ac peptide displacement. Q9UIF8. AID 504333. Potency, µM (titrated, usually from 114 µM), for inactives: at the highest dose activity change, negative = inhibition, actives largely listed as inhibitors. 360,000 compounds, 4.4% hits; note: % is set by controls: 0 for no effect and ±100 for the full control effect; nearly all actives have a fitted effect of over 60% in size
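AlphaScreen luminescence quantifies BAZ2B engagement of H3K14Ac peptide; the protein and biotinylated peptide are both at 50 nM final, buffer PBS pH 7.4 with 0.01% Tween-20, all steps at room temperature.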
GLS inhibitor = glutaminase GLS (human) inhibition | O94925 | GLS enzymatic activity, qHTS titration | Potency, µM (top dose mostly 45.5 µM), inactives show at the highest dose activity change, negative = inhibition, hits mostly inhibitors | 410,000 compounds, 0.21% hits | AID 624170; note: % is set by controls: 0 for no effect and ±100 for the full control effect
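hKGA in 45 mM KH2PO4 pH 8.2, 0.02% Tween-20 with pin-transferred compounds; 1 mM L-glutamine (stock) plus glutamate oxidase/HRP/Amplex Red coupling added. Fluorescence read initially and after 30 min at RT.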
JMJD2A Tudor inh = JMJD2A Tudor domain (human) inhibition; 390,000 compounds, 4.4% hits; Potency, µM (titrated, usually from 114 µM), for inactives: top-dose activity change, negative = inhibition, most hits filed as inhibitors; AlphaScreen JMJD2A-Tudor / H3K4me3 peptide binding; note: % is set by controls: 0 for no effect and ±100 for the full control effect; nearly all actives have a fitted effect of over 50% in size
G9a block = blocks human histone lysine methyltransferase G9a. G9a H3K9 monomethylation, AlphaScreen, 2 h. AID 504332. Potency, µM (doses to about 102 µM), without a hit: at the highest dose activity, negative = inhibition, hits mostly inhibitors. 350,000 compounds, 8.8% hits. Q96KQ7; note: % is set by controls: 0 for no effect and ±100 for the full control effect; nearly all actives have a fitted effect of over 75% in size
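Enzyme 20 nM + cpd, 15 min RT; add b-H3K9 pep 500 nM / SAM 20 uM; 2 h RT; anti-H3K9me1 Ab 0.5 ug/mL + SA donor / anti-rabbit acceptor beads 20 ug/mL each, 10 min; AlphaScreen read.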
Active calls of the source: *; ? = inconclusive; · = not tested or not shown; [ ] = dose if it differs, or a comment. Calls come from the whole dose curve; as a rule, active = well fitted curve in the direction sought with a large enough effect; inconclusive = small, poorly fitted or top-dose-only effect, or another doubt; inactive = no such curve, though single readings can be large; an effect the other way counts as inactive or inconclusive. Potency is the fitted concentration of half-maximal effect.

SMILES | HP1b binding inh | BAZ2B inh | GLS inhibitor | JMJD2A Tudor inh | G9a block
O=C(N/N=C/c1ccncc1)c1cc2ccccc2cc1O | 27% | -30% | ? | -33% | ?
COc1ccccc1CNC(=O)c1cc2c(=O)n(Cc3cccs3)ccc2nc1C | 52% | -2% | 6% | -15% | 16%[59 µM]
Oc1ccc(-c2nc3ccccn3c2Nc2ccc3c(c2)OCCO3)cc1 | -37% | 40µM* | 11% | 50µM* | 13µM*
CO/N=C\CC(=O)Nc1ccc(Cl)cc1Cl | 3% | 7% | ? | 14µM* | 10%[59 µM]
O=C(c1ccco1)N1N=C(c2cccs2)CC1c1ccco1 (stereo unspecified) | 17% | -13% | 3% | -26% | ·
COc1cc(CN2CCN(Cc3ccc4cc(F)ccc4n3)CC2CCO)cc(OC)c1 (stereo unspecified) | 21% | -4% | 0% | -26% | -6%
CCOC(=O)C(=O)Nc1sc(C(=O)N(CC)CC)c(C)c1C#N | 57% | -20% | 1% | -23% | 50µM*
Cc1ccc(CNC(=O)c2ccc(-c3nc(CN4CCc5ccccc54)c(C)o3)cc2)cc1 | 17%[57 µM] | -17% | -4% | -35% | -27%[59 µM]
CCCCn1c(N)c(N(CCOC)C(=O)c2ccc(-c3ccc([N+](=O)[O-])cc3)o2)c(=O)[nH]c1=O | -10% | ? | 8% | -22% | 10%[12.7 µM]
C#CCOCCOCCOCCNc1nc(N2CCN(C(=O)CCCCCCCCCCNC(=O)[C@H]([C@@H](C)CC)n3cc(CCCCCN)nn3)CC2)nc(N2CCN(C(=O)CCCCCCCCCCNC(=O)[C@@H]([C@H](C)O)n3cc(C)nn3)CC2)n1 | ? | 56µM* | ? | 56µM* | -8%[2.33 µM]
Cc1ccc(Cl)cc1NC(=O)c1ccc2nc(CCc3ccccc3)oc2c1 | 28%[57 µM] | 1% | -3% | -5% | -20%[59 µM]
O=C(CSc1nn(-c2ccc(Cl)cc2)c(=S)s1)N1CCN(C(=O)c2ccco2)CC1 | 6% | 19% | 5% | -16% | 79µM*
Cc1ccc(C(c2sc3nc(-c4ccco4)nn3c2O)N2CCCCC2)cc1 (stereo unspecified) | -1% | -33% | 4% | -17% | -41%[59 µM]
Cc1ccc(N=C2NC(=O)/C(=C/C=C/c3ccco3)S2)cc1 | ? | 16µM* | -10% | 35µM* | 11µM*
COc1ccc(-c2csc(NC(=O)CN3C(=O)NC4(CCCC4)C3=O)n2)cc1 | 15% | -5% | 9% | -3% | -28%
COc1cnc(-c2ccccn2)nc1N(C)C | 39% | 4.5µM* | -1% | 22µM* | -41%
COCCn1c(=O)c(-c2ccccc2)nc2cnc(N3CCN(C)CC3)nc21 | · | · | · | · | -1%[0.501 µM]
Cc1ccc(/C=C/C(=O)N2CCN(S(=O)(=O)c3c(C)c(C)cc(C)c3C)CC2)o1 | ? | ? | -12% | 79µM* | 7.9µM*
COc1ccc(OC)c(C(=O)NC(CC(N)=O)c2ccc(N3CCN(c4ccccn4)CC3)c([N+](=O)[O-])c2)c1 (stereo unspecified) | 16% | ? | -2% | -33% | 79µM*
COc1ccc2c(c1)CC(NC(=O)Nc1ccc(NC(C)=O)cc1)CO2 (stereo unspecified) | 30%[57 µM] | 0% | -1% | -13% | 0%[59 µM]
COc1cccc2[nH]c3c(N4CCN(Cc5ccc6c(c5)OCO6)CC4)ncnc3c12 | · | 35µM* | · | · | 45µM*
CCC1CCCCN1C(=O)CSc1nc2c(cnn2-c2ccc(C)cc2)c(=O)[nH]1 (stereo unspecified) | 27% | 2% | -5% | -13% | 56µM*
CC(=O)Nc1ccc2c(c1)C(=O)c1cccc(C(=O)O)c1-2 | 36% | · | 1% | -12% | ·
CCN(CC)S(=O)(=O)c1ccc2c(c1)c(=O)c(C(=O)N1CCN(c3ccc(F)cc3)CC1)cn2C | -6% | · | -6% | -9% | -34%[59 µM]
COc1cc(OC)cc(C2=Cc3ccccc3C(CC(=O)c3ccco3)N2c2ccc(-c3cncnc3)cc2)c1 (stereo unspecified) | · | · | 14% | · | ·
SMILES | HP1b binding inh | BAZ2B inh | GLS inhibitor | JMJD2A Tudor inh | G9a block
COc1ccc(C(=O)Oc2ccc(/C=N/Nc3ccc(Cl)c(C(=O)O)c3)cc2OC)cc1 | -11% | 50µM* | 15% | ? | 35µM*
CC1(C)Cc2c(c(N3CCOCC3)nc3sc(C(=O)Nc4cccc(Cl)c4)c(N)c23)CO1 | 42% | -8%[57.1 µM] | 9% | -8% | 79µM*
COc1ccc(NN=Nc2nc3c([nH]2)c(=O)n(C)c(=O)n3C)cc1 | 4.5µM* | 56µM* | 34% | 8.9µM* | ·
O=c1[nH]c(SCc2ccccc2Cl)nc2c1CCC2 | 28% | -6% | 2% | -8% | 6%[12.7 µM]
O=C(c1cc(-c2ccco2)nc2ccccc12)N1CCN(c2ccc(F)cc2)CC1 | -14% | 50µM* | 1% | 56µM* | ?
COc1ccc(-c2cc(-c3nc4ccccn4c3NCc3ccccc3)ccc2OC)cc1 | ? | · | 14% | 32µM* | ·
O=C(COc1ccc(/C=C\[N+](=O)[O-])cc1)N1CCOCC1 | 20% | -12% | -20% | -26% | 10µM*
COC(=O)c1ccc(NC(=O)CSCC(=O)OCC(=O)c2ccc(Br)cc2)cc1 | 56% | -4% | -2% | -8%[57.1 µM] | 10µM*
CCc1cc2cc(C)ccc2nc1SCC(=O)N1CCN(C(=O)c2ccco2)CC1 | -8% | ? | -7% | ? | ?
Cc1ccc(NC(=O)c2cc(-c3ccc(Br)s3)nc3ccccc23)cc1F | 31% | 4% | -6% | 3% | -1%[59 µM]
CC(C)(C)C(=O)N1CCC2CC1c1cc(-c3ccc4c(c3)OCO4)ccc12 (stereo unspecified) | · | · | -1% | · | ·
Cc1ccc(S(=O)(=O)c2nnn3c2nc(NC(C)c2ccccc2)c2sccc23)cc1 (stereo unspecified) | 48% | -10% | -10% | -18% | 3%[59 µM]
CCN(CC)S(=O)(=O)c1ccc(O)c(C(=O)OCC(=O)N2CCCc3ccccc32)c1 | · | · | 9% | · | ·
Cc1ccc(/C=C2\C(=N)N3N=C(CC(=O)N4CCOCC4)SC3=NC2=O)o1 | -16% | -27% | 5% | 56µM* | 56µM*
CSc1ccc2nnc(-c3cccc(F)c3)n2n1 | 17% | 0% | -2% | -14% | 40µM*
Cc1ccc(N=c2c([N+](=O)[O-])nn(-c3ccc4c(c3)OCCO4)n2O)c(Cl)c1 | · | -27% | · | · | 45µM*
Cc1ccc(OCC(=O)N(Cc2ccc(N(C)C)cc2)CC2CCCO2)cc1C (stereo unspecified) | ? | 32µM* | 22% | 50µM* | 14µM*
COc1ccccc1OCc1nc(C#N)c(NCCCn2ccnc2)o1 | 44% | ? | 20% | -24% | ?
C/C=C/c1cccc(-c2nc(C(=O)N3CCCCC3)cc3c2[C@@H](CCO)N(C(=O)NC(C)C)C3)c1 | · | · | -10% | · | ·
